# From PubChem BioAssay (NCI)
# About 83,000 compounds went through this panel and 20% of them were active in at least one assay; those are over-represented in the sample as a whole.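 Plates (96-well) were seeded with cells, treated with compound at one concentration, and incubated for 48 hours before percent growth was determined.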 Unmarked numbers belong to inactive results. Calls of active or inactive are those of the source. How the source made its calls: active means growth percent below 10; inactive means the rest.
# Test system: RXF 393 renal
# Experiment: NCI-60 one-dose screen, 48 h (100 = growth as untreated, 0 = no growth, -100 = all killed)
# Details: 10 µM unless noted
row,SMILES,growth
1,COc1cc(C2CC(C3C(=O)N(C)C(=O)N(C)C3=O)=NN2C=O)cc(OC)c1OC (stereo not given),109%
2,C=C1CCC2C3(C)COC(c4ccccc4)OC3CCC2(C)C1C/C=C1/C(=O)OCC1OC(C)=O (stereo not given),41%
3,Clc1ccc(C2=NN(c3ccc(Cl)cc3)C(c3cccc(Nc4ccnc5cc(Cl)ccc45)c3)C2)cc1 (stereo not given),82.5%
4,CC(=O)N1N=C(c2ccc(Nc3nc(NCCO)nc(NCCO)n3)cc2)CC1c1ccc(Cl)cc1 (stereo not given),108%
5,O=C(c1ccccc1)c1ccc(Oc2ccc([N+](=O)[O-])cc2[N+](=O)[O-])cc1,81.1%
6,O=C(C(=O)N1CCOCC1)c1cn(CCCn2cc(C(=O)C(=O)N3CCOCC3)c3ccccc32)c2ccccc12,119%
7,CC(C)CC1NC(=O)C(CCCN)NC(=O)C(C(C)C)NC(=O)C2CCCN2C(=O)C(Cc2ccccc2)NC(=O)C(CC(C)C)NC(=O)C(CCCN)NC(=O)C(C(C)C)NC(=O)C2CCCN2C(=O)C(Cc2ccccc2)NC1=O (stereo not given),-65.7% (active)
8,Cc1csc(C#Cc2cncc(O)c2)n1,69.9%
9,COc1cc(/C=C/C(=O)C(C(=O)/C=C/c2ccc(OC(=O)CCNC34CC5CC(CC(C5)C3)C4)c(OC)c2)C(=O)CCNC23CC4CC(CC(C4)C2)C3)ccc1OC(=O)CCNC12CC3CC(CC(C3)C1)C2 (stereo not given),-68.8% (active)
10,C/C=C(/C(=C/C)c1ccc(O)cc1)c1ccc(O)cc1,8.39% (active)
11,COc1cc(/C=C/C(=O)CC(=O)/C=C/c2ccc(OC(=O)CCNC34CC5CC(CC(C5)C3)C4)c(OC)c2)ccc1OC(=O)CCNC12CC3CC(CC(C3)C1)C2,-37.7% (active)
12,Oc1c(Cl)cc(Cl)c(Cl)c1Cc1c(O)c(Cl)cc(Cl)c1Cl,15.1%
13,COc1cc(C2CC(c3ccc(C)cc3)=NN2C=O)ccc1OCCN(C)C (stereo not given),79.8%
14,NS(=O)(=O)c1cc(C2(O)NC(=O)c3ccccc32)ccc1Cl (stereo not given),109%
15,CCn1cnc(C[C@H](NC(=O)[C@H](CCCCNC(=O)Nc2cc(C(F)(F)F)cc(C(F)(F)F)c2)NC(=O)Nc2cc(C(F)(F)F)cc(C(F)(F)F)c2)C(=O)OC)c1,-47.2% [100 µM] (active)
16,CS(=O)(=O)N1CCN(Cc2cc3nc(-c4cccc5[nH]ncc45)nc(N4CCOCC4)c3s2)CC1 (tested in a mixture with another compound),-34.2% (active)
17,CN(C)c1ccc(-c2nc3ncc(Br)cc3o2)cc1,83.8%
18,COc1ccc(-c2cc(-c3nnc(SCC(=O)Nc4ccc(C(C)=O)cc4)n3-c3ccccc3)c3ccccc3n2)cc1OC,115%
19,Nc1nc(NC2CC2)c2ncn(C3C=CC(CO)C3)c2n1 (stereo not given),-4.67% (active)
20,C[C@]12CCC(=O)C=C1CC[C@H]1[C@@H]3C[C@@H](O)[C@](O)(C(=O)CO)[C@@]3(C)C[C@H](O)[C@@]12F,137%

row,SMILES,growth
1,NS(=O)(=O)c1cc2c(cc1Cl)NC=NS2(=O)=O,121%
2,COc1cnc2c(c1)C(=O)c1c-2n(CCCn2ccnc2)c(=O)c2cc(F)ccc12,-55.9% (active)
3,NC(=O)c1cc(Br)cc(Br)c1NS(=O)(=O)c1ccccc1,104%
4,CN(C)c1ccc(-n2nc3ccccc3n2)cc1,98.9%
5,CC1CN(C2CCCCC2)C(=O)NC1=O (stereo not given),110%
6,O=C1C=CC(=O)N1c1ccccc1N1C(=O)C=CC1=O,111%
7,Cc1n(Cc2ccc3ccccc3c2)c2ccccc2[n+]1Cc1ccc2ccccc2c1,-88% (active)
8,C[C@H]1O[C@@H](O[C@H]2[C@@H](O)C[C@H](O[C@H]3[C@@H](O)C[C@H](O[C@H]4CC[C@]5(C)C6C[C@@H](O)[C@]7(C)[C@@H](C8=CC(=O)OC8)CC[C@]7(O)C6CC[C@@H]5C4)O[C@@H]3C)O[C@@H]2C)C[C@H](O)[C@@H]1O (stereo not given in full),-22.4% (active)
9,O=C(CNc1ccc2c(c1)C(=O)c1ccccc1C2=O)Nc1ccc2c(c1)C(=O)c1ccccc1C2=O,-89.4% (active)
10,Cc1sc2nc(N3CCCCC3)[nH]c(=O)c2c1C,101%
11,NC(=NCCCCCCN=C(N)/N=C(\N)Nc1ccc(Cl)cc1)/N=C(\N)Nc1ccc(Cl)cc1,1.06% (active)
12,COc1cc(NC(=O)NCc2ccco2)ccc1-c1ccc(NC(=O)NCc2ccco2)cc1OC,-10.7% (active)
13,CSc1nc(Nc2ccc(S(=O)(=O)Nc3ccon3)cc2)c(C#N)c(-c2ccc(Cl)cc2)n1,110%
14,COP(=O)(OC)C(c1ccc(O)cc1)(c1ccc(O)cc1)c1ccc(O)cc1,67.2%
15,C=C1CCC2C(C)(COC(=O)CC)C(OC(=O)CC)CCC2(C)C1C/C=C1/C(=O)OCC1OC(=O)CC (stereo not given),-97.5% (active)
16,Cc1cnc2nc(-c3ccc(N(C)C)cc3)cn2c1,79.7%
17,Cc1ccc2nc3c(n2c1)C(=O)C(=O)c1ccccc1-3,-91.3% (active)
18,CC(C)=CCCC(C)c1ccc(C)c2c1OCN(CC1CCNCC1)C2 (stereo not given),55.2%
19,CCOc1cc(/C=C/C(=O)C(C(=O)/C=C/c2ccc(OC(=O)CNc3nc4ccccc4[nH]3)c(OCC)c2)C(=O)CNc2nc3ccccc3[nH]2)ccc1OC(=O)CNc1nc2ccccc2[nH]1,-71.4% (active)
20,COc1ccc(C(=O)/C=C/c2cccc(Nc3ccnc4cc(Cl)ccc34)c2)cc1,41.7%
